HT1080-NT tox: kills 2HG-producing HT-1080-NT fibrosarcoma cells; HT-1080-NT fibrosarcoma viability, CellTiter-Glo ATP luminescence, 48 h; Potency, µM (top dose mostly 46.1 µM), for inactives: at the top dose activity, negative = less viability, hits mostly cytotoxic; 360,000 compounds, 1.6% hits;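 also: NT is the 2HG producing partner of a matched IDH1 knockdown line; potency is read from the fitted curve at half-maximal effect; 0% = DMSO-treated cells and -100% = media-only wells without cells; nearly all actives have a fitted effect of over 55% in size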
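Compounds were tested in concentration-response format on HT-1080-NT cells for 48 hours at 37 degrees C. Cell viability came from CellTiter-Glo luminescence; curves were classified by r2, response magnitude and activity.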
HT1080 IDH1KD tx: HT-1080 IDH1 knockdown cell toxicity (counter line). HT-1080 IDH1 knockdown viability, ATP luminescence, 48 h. Potency, µM (highest dose often 46.1 µM), without a hit: top-dose activity, negative = toxicity, most hits filed as cytotoxic. 360,000 compounds, 2% hits. AID 686971;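 also: potency is read from the fitted curve at half-maximal effect; 0% = DMSO wells and -100% = cell-free medium wells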
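Knockdown cells (IDH1KD HT-1080) received compounds 2 h after plating at 750 cells/well and were kept 48 h at 37 °C in 5% FBS RPMI. A CellTiter-Glo luminescence read gave % activity for curve fitting.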
DT40 TDP1 no CPT: qHTS for Inhibitors of human tyrosyl-DNA phosphodiesterase 1 (TDP1): qHTS in cells in absence of CPT | DT40 Tdp1-/- hTDP1 cells, no CPT, ATP luminescence, 48 h | Potency, µM (highest dose often 46.2 µM), for the others: at the top dose activity change, negative = growth inhibition, hits mostly inhibitors | 420,000 compounds, 15% hits; also: potency is read from the fitted curve at half-maximal effect; nearly all actives have a fitted effect of over 55% in size
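No-CPT arm: Tdp1-/-;hTDP1 DT40 cells (400/well) plus compounds, incubated ≥48 hr at 37 °C. Readout CellTiter-Glo luminescence.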
TDP1 cell CPT: DT40-hTDP1 cell growth loss with CPT | chicken DT40 Tdp1-/-;hTDP1 cells + 20 nM CPT, ATP luminescence, 48 h | Potency, µM (top dose mostly 46.2 µM), for inactives: at the top dose activity change, negative = growth inhibition, hits mostly inhibitors | 420,000 compounds, 12% hits | AID 686979; also: potency is read from the fitted curve at half-maximal effect; nearly all actives have a fitted effect of over 55% in size
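Chicken DT40 Tdp1-/- cells complemented with human TDP1, 400 cells/well, exposed to compounds plus 20 nM camptothecin for at least 48 h at 37 C; viability read as ATP content by CellTiter-Glo luminescence.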
IL-1B inflam inh: blocks inflammasome-driven IL-1 beta release; activity change, % at 57.5 µM; 360,000 compounds, 4.7% hits; THP-1 LPS/ATP IL-1B secretion, AlphaLISA, 16 h; hits give low values; in the data active = activity change below about -50%; inconclusive = mostly about -30% to -49%
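THP-1 cells pretreated 1 hr with compounds (up to 57.5 uM final), then stimulated with LPS (250 ng/mL final) plus ATP (1.25 mM final); secreted IL-1B measured by AlphaLISA after 16 hr, decreased signal indicating inhibition.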
* hit, by the source's call. Most compounds without a hit are left out; they make up all but 19% or so of the library. Unless noted, calls follow the shape of the dose curve; as a rule, active = well fitted curve in the direction sought with a large enough effect; inconclusive = small, poorly fitted or top-dose-only effect, or another doubt; inactive = no such curve, though single readings can be large; an effect the other way counts as inactive or inconclusive. Unless noted, % is scaled to controls: 0 for no effect and ±100 for the full control effect.

What do the screens show for `C=C(C)Cn1c2ccc(NC(=O)NCc3ccccc3)cc2c(=O)n1C`?
HT1080-NT tox: 21%; HT1080 IDH1KD tx: 15%; DT40 TDP1 no CPT: -5%; TDP1 cell CPT: -10%; IL-1B inflam inh: -2

Results for O=C1c2[nH]nc(-c3ccc(F)cc3)c2C(c2ccccc2F)N1c1ccccc1 (configuration not stated) ?
DT40 TDP1 no CPT: 21µM*; TDP1 cell CPT: inconclusive

How did CCOc1ncccc1C(=O)Nc1nc(SC)ns1 do in these assays?
HT1080-NT tox: 2%; HT1080 IDH1KD tx: -1%; DT40 TDP1 no CPT: -11%; TDP1 cell CPT: inconclusive; IL-1B inflam inh: 39

What do the screens show for `Cc1ccc(NS(=O)(=O)c2ccc(Cl)nc2)c(C)c1`?
HT1080-NT tox: 3%; HT1080 IDH1KD tx: -5%; DT40 TDP1 no CPT: -19%; TDP1 cell CPT: inconclusive; IL-1B inflam inh: 11

Results for O=[N+]([O-])c1ccccc1S(=O)(=O)N1CCN(c2ccc(F)cc2)CC1 ?
HT1080-NT tox: 8%; HT1080 IDH1KD tx: 22%; DT40 TDP1 no CPT: -25%; TDP1 cell CPT: 10%; IL-1B inflam inh: -13

Results for COc1ccccc1C(=O)NCC(=O)N/N=C/c1ccncc1 ?
HT1080-NT tox: 15%; HT1080 IDH1KD tx: 20%; DT40 TDP1 no CPT: -13%; TDP1 cell CPT: -6%; IL-1B inflam inh: 10

Results for Cc1ccc(OCC(=O)Nc2nnc(SCc3cc(=O)n4cc(C)ccc4n3)s2)cc1 ?
DT40 TDP1 no CPT: 0%; TDP1 cell CPT: 1%

What do the screens show for `COc1ccc(S(=O)(=O)Nc2ccc3c(c2)OCCO3)cc1Cl`?
HT1080-NT tox: -12%; HT1080 IDH1KD tx: -24%; DT40 TDP1 no CPT: inconclusive; TDP1 cell CPT: 23µM*; IL-1B inflam inh: 9

What do the screens show for `CCOc1cc(N2CCOCC2)c(OCC)cc1NC(=O)CSc1ncccn1`?
HT1080-NT tox: 3%; HT1080 IDH1KD tx: -3%; DT40 TDP1 no CPT: inconclusive; TDP1 cell CPT: -23%; IL-1B inflam inh: 31

Results for CC(=O)NCCc1ccc(S(=O)(=O)Nc2ccc3c(c2)OCCO3)cc1 ?
HT1080-NT tox: 9%; HT1080 IDH1KD tx: 3%; DT40 TDP1 no CPT: -28%; TDP1 cell CPT: 10%; IL-1B inflam inh: 40

What do the screens show for `CCOCc1c(C(=O)Nc2ccc(OC)nc2)oc2ccccc12`?
HT1080-NT tox: 17%; HT1080 IDH1KD tx: 18%; DT40 TDP1 no CPT: 18µM*; TDP1 cell CPT: -23%; IL-1B inflam inh: -1

Results for CCOC(=O)c1sc(NC(=O)C(C)Sc2nc(-c3ccccc3)cc(C(F)(F)F)n2)c(C(=O)OC)c1C (configuration not stated) ?
DT40 TDP1 no CPT: -9%; TDP1 cell CPT: -3%

How did CCOC(=O)c1ccc(N2C(=O)c3[nH]nc(-c4ccc(C)cc4)c3C2c2cccc(F)c2)cc1 (configuration not stated) do in these assays?
DT40 TDP1 no CPT: inconclusive; TDP1 cell CPT: 23µM*

Results for Cc1ccc(C(=O)CSc2nc3ccccc3c(=O)[nH]2)cc1 ?
HT1080-NT tox: 2%; HT1080 IDH1KD tx: 2%; DT40 TDP1 no CPT: 8.2µM*; TDP1 cell CPT: 5.8µM*; IL-1B inflam inh: 0

How did COc1ccc(CCN2C(=O)c3ccccc3C2c2nnnn2-c2c(C)cccc2C)cc1OC (configuration not stated) do in these assays?
HT1080-NT tox: 22%; HT1080 IDH1KD tx: 13%; DT40 TDP1 no CPT: 12µM*; TDP1 cell CPT: 23µM*; IL-1B inflam inh: 2

Results for O=C(c1ccc(OC2CCN(Cc3ccccn3)CC2)cc1)N1CCC[C@H]1CO ?
HT1080-NT tox: 0%; HT1080 IDH1KD tx: 1%; DT40 TDP1 no CPT: 11%; TDP1 cell CPT: 2%; IL-1B inflam inh: 0

What do the screens show for `S=C(NCCc1ccccc1)N1CCC2CC1c1cc(-c3ccc4c(c3)OCO4)ccc12` (configuration not stated)?
HT1080-NT tox: inconclusive; HT1080 IDH1KD tx: inconclusive; DT40 TDP1 no CPT: 9.2µM*; TDP1 cell CPT: 8.2µM*; IL-1B inflam inh: -9

How did CCOC(=O)C1(C)CCN1C(=O)c1ccc2ccccc2c1 (configuration not stated) do in these assays?
HT1080-NT tox: 13%; HT1080 IDH1KD tx: inconclusive; DT40 TDP1 no CPT: inconclusive; TDP1 cell CPT: inconclusive; IL-1B inflam inh: 18

What do the screens show for `CCOc1ccccc1NC(=O)c1c(NCc2cccs2)sc2c1CCC(C)C2` (configuration not stated)?
DT40 TDP1 no CPT: 18µM*; TDP1 cell CPT: inconclusive

Results for COc1cccc(-c2nc(N3CCN(Cc4ccccc4)CC3)c3ccccc3n2)c1O ?
HT1080-NT tox: 0%; HT1080 IDH1KD tx: -3%; DT40 TDP1 no CPT: 16µM*; TDP1 cell CPT: inconclusive; IL-1B inflam inh: 34

What do the screens show for `O=Cc1ccc2cccnc2n1`?
HT1080-NT tox: -1%; HT1080 IDH1KD tx: 14%; DT40 TDP1 no CPT: inconclusive; TDP1 cell CPT: inconclusive; IL-1B inflam inh: -5

What do the screens show for `Cc1cc(C(=O)OCC(=O)NC2CCS(=O)(=O)C2)c2ccccc2n1` (configuration not stated)?
HT1080-NT tox: 13%; HT1080 IDH1KD tx: 10%; DT40 TDP1 no CPT: -9%; TDP1 cell CPT: 1%; IL-1B inflam inh: 6

How did COc1ccc(Cl)cc1NC(=O)c1c(NCc2ccc(C)o2)sc2c1CCC(C)C2 (configuration not stated) do in these assays?
DT40 TDP1 no CPT: 16µM*; TDP1 cell CPT: inconclusive

Results for COc1ccc(C(=O)CC(=O)C(=O)Nc2ccccc2Cl)cc1 ?
HT1080-NT tox: -15%; HT1080 IDH1KD tx: 5%; DT40 TDP1 no CPT: 10µM*; TDP1 cell CPT: 13µM*; IL-1B inflam inh: 43

Results for CCCC12CN3CC(C)(CN(C1)C3c1ccc([N+](=O)[O-])o1)C2=O (configuration not stated) ?
HT1080-NT tox: 9%; HT1080 IDH1KD tx: 16%; DT40 TDP1 no CPT: -2%; TDP1 cell CPT: 23%; IL-1B inflam inh: 1

Results for COCCn1c(SCC(=O)c2ccc3c(c2)OCCO3)nnc1-c1ccoc1C ?
HT1080-NT tox: 3%; HT1080 IDH1KD tx: 0%; DT40 TDP1 no CPT: 10µM*; TDP1 cell CPT: 15µM*; IL-1B inflam inh: 21

What do the screens show for `O=C(CSCc1cccc(Br)c1)N1CCOCC1`?
HT1080-NT tox: -1%; HT1080 IDH1KD tx: 2%; DT40 TDP1 no CPT: -11%; TDP1 cell CPT: -27%; IL-1B inflam inh: 8

What do the screens show for `Cc1ccc(C)c(CN2CCC(CNC(=O)Nc3ccc(Br)cc3F)CC2)c1`?
HT1080-NT tox: 16µM*; HT1080 IDH1KD tx: inconclusive; DT40 TDP1 no CPT: inconclusive; TDP1 cell CPT: 10µM*; IL-1B inflam inh: -83*

Results for COc1cc(/C=C(/C#N)c2ccc(C)cc2)ccc1Oc1ccc([N+](=O)[O-])cn1 ?
HT1080-NT tox: 0%; HT1080 IDH1KD tx: 6%; DT40 TDP1 no CPT: inconclusive; TDP1 cell CPT: inconclusive; IL-1B inflam inh: -69*

Assay outcomes: PubChem, National Center for Advancing Translational Sciences (NCATS)
